# Paper PMC7862700, “An all-to-all approach to the identification of sequence-specific readers for epigenetic DNA modifications on cytosine”
# Tests used:
# Assay in all cases: DAPPL (digital affinity profiling via proximity ligation, sequencing); 10 mM Tris-HCl pH 7.5, 50 mM NaCl, 1 mM DTT, 4% glycerol, room temperature, 30 min; GST-TFs on glutathione beads, 16-mer random dsDNA library, 0.1% formaldehyde crosslink after washing; high values mean tight binding
# FEV = target: T1, FEV (Homo sapiens, UniProt Q99581 1-238); settings: protein: recombinant; tags: N-terminal GST; dsDNA, one strand shown
# T1 sequence: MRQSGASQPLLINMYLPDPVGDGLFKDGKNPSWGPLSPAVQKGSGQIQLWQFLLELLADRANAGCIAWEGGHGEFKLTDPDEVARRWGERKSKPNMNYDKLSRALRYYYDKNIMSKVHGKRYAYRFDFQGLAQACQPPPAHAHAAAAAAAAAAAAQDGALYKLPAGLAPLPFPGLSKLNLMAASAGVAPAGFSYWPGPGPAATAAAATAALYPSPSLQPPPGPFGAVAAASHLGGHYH
# How it was run: (§1)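 Binding signal is given per hexamer as its read frequency for a factor divided by its frequency in the tag-only sample. GST-fused human transcription factors were expressed in yeast, captured on glutathione beads, barcoded with DNA and pooled with that sample, then incubated with 200 nmole of a 16-mer random double-stranded DNA library in Tris/NaCl/DTT/glycerol buffer for 30 min at room temperature. The pools were then washed, crosslinked, proximity-ligated, amplified by PCR and sequenced on an Illumina NextSeq500.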
# ETV5 = ETV5 (Homo sapiens, UniProt P41161 1-510); settings: protein: recombinant; tags: N-terminal GST; dsDNA, one strand shown
# How it was run: as §1
# HSF1 = HSF1 (Homo sapiens, UniProt Q00613 1-529); settings: protein: recombinant; tags: N-terminal GST; chain copies: 3; dsDNA, one strand shown
# How it was run: as §1
# SPIC = target: T2, SPIC (Homo sapiens, UniProt Q8N5J4 1-248); settings: protein: recombinant; tags: N-terminal GST; dsDNA, one strand shown
# T2 sequence: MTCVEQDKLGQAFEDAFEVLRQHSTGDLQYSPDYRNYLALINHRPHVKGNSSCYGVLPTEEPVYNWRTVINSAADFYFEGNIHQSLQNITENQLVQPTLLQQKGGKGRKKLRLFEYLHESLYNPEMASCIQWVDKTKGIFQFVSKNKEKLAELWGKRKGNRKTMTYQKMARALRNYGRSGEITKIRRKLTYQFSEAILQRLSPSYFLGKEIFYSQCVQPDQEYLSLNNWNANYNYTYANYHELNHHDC
# How it was run: as §1
# ELF4 = ELF4 (Homo sapiens, UniProt Q99607 1-663); settings: protein: recombinant; tags: N-terminal GST; dsDNA, one strand shown
# How it was run: as §1
# ELK4 = target: T3, ELK4 (Homo sapiens, UniProt P28324-2 1-405); settings: protein: recombinant; tags: N-terminal GST; dsDNA, one strand shown
# T3 sequence: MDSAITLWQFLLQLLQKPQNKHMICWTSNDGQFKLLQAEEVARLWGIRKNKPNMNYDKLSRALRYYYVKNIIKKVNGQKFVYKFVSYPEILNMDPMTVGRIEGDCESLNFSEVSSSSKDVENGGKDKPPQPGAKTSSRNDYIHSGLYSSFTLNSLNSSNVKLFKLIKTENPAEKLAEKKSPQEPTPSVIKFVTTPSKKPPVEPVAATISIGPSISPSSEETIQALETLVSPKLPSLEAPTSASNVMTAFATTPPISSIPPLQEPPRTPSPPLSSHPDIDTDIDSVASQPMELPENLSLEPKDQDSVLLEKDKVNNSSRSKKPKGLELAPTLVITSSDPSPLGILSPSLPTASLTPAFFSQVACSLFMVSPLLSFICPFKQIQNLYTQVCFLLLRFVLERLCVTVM
# How it was run: as §1
# ETV2 = target: T4, ETV2 (Homo sapiens, UniProt O00321 1-342); settings: protein: recombinant; tags: N-terminal GST; dsDNA, one strand shown
# T4 sequence: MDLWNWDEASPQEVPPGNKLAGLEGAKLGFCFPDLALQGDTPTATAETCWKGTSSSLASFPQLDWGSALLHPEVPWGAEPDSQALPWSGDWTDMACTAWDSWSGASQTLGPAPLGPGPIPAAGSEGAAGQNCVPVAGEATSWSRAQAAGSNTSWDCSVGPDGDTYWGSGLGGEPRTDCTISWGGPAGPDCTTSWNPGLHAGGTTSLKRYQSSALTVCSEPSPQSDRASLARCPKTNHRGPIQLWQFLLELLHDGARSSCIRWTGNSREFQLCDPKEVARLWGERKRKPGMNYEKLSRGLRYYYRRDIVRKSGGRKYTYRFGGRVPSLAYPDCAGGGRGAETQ
# How it was run: as §1
# ELF3 = target: T5, ELF3 (Homo sapiens, UniProt P78545 1-371); settings: protein: recombinant; tags: N-terminal GST; dsDNA, one strand shown
# T5 sequence: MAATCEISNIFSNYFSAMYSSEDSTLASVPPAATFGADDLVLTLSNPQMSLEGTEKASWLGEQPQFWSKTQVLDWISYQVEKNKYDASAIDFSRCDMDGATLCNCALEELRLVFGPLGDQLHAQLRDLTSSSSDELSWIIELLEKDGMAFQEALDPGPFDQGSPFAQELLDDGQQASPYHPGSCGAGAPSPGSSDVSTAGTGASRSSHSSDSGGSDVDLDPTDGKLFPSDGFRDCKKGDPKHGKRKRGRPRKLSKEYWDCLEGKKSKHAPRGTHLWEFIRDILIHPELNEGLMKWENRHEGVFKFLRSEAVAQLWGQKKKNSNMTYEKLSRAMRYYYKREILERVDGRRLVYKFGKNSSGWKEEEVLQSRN
# How it was run: as §1
# CRX = CRX (Homo sapiens, UniProt O43186 1-299); settings: protein: recombinant; tags: N-terminal GST; dsDNA, one strand shown
# How it was run: as §1
# ETV1 = ETV1 (Homo sapiens, UniProt P50549 1-477); settings: protein: recombinant; tags: N-terminal GST; dsDNA, one strand shown
# How it was run: as §1
# ERF = target: T6, ERF (Homo sapiens, UniProt P50548 1-548); settings: protein: recombinant; tags: N-terminal GST; dsDNA, one strand shown
# T6 sequence: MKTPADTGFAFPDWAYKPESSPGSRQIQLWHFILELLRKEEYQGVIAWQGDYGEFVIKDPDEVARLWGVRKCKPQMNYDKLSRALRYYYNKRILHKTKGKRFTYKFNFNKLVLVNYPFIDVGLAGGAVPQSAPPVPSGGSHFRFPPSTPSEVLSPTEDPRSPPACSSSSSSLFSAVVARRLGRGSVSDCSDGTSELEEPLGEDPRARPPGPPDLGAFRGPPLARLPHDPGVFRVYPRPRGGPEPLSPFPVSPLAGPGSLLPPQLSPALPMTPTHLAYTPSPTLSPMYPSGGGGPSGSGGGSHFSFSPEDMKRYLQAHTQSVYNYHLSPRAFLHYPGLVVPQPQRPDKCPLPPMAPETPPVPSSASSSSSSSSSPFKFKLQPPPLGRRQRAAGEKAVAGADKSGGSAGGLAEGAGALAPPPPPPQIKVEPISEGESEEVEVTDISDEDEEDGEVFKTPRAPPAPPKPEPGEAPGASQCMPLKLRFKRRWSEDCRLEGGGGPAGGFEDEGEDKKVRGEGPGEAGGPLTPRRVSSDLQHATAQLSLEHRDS
# How it was run: as §1
# ETV3L = target: T7, ETV3L (Homo sapiens, UniProt Q6ZN32 1-361); settings: protein: recombinant; tags: N-terminal GST; dsDNA, one strand shown
# T7 sequence: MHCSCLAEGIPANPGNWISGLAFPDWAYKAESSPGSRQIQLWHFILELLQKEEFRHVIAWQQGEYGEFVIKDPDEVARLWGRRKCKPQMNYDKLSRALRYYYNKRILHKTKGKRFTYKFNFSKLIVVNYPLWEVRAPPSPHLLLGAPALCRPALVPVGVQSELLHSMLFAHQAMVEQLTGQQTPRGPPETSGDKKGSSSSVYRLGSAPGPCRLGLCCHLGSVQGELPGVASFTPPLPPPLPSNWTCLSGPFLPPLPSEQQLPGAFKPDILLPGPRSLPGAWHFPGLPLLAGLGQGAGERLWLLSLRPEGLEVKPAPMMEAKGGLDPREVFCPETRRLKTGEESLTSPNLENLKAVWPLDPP
# How it was run: as §1
# ETS2 = target: T8, ETS2 (Homo sapiens, UniProt P15036 1-469); settings: protein: recombinant; tags: N-terminal GST; dsDNA, one strand shown
# T8 sequence: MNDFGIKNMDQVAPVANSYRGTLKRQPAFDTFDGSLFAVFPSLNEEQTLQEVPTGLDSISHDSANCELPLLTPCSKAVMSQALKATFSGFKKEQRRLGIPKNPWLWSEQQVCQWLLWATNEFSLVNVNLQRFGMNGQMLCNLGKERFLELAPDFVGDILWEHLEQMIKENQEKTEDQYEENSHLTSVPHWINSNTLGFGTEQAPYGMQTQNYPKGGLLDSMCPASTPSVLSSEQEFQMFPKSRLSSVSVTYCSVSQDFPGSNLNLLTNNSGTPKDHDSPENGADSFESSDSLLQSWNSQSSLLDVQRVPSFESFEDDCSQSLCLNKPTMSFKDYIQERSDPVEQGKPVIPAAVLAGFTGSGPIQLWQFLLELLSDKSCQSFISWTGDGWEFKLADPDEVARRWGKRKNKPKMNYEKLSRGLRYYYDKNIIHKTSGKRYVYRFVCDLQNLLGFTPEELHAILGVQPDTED
# How it was run: as §1
# SPDEF = target: T9, SPDEF (Homo sapiens, UniProt O95238 1-335); settings: protein: recombinant; tags: N-terminal GST; dsDNA, one strand shown
# T9 sequence: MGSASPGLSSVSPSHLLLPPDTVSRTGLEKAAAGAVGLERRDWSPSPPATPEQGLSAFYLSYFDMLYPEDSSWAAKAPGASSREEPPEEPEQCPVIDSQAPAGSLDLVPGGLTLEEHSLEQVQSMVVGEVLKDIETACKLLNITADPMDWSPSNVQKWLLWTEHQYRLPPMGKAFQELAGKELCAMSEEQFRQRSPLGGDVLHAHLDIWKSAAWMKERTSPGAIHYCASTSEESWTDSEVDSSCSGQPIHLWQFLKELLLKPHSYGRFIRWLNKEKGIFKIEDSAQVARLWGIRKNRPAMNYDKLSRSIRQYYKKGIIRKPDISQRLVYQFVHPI
# How it was run: as §1
# ETV7 = target: T10, ETV7 (Homo sapiens, UniProt Q9Y603 1-341); settings: protein: recombinant; tags: N-terminal GST; dsDNA, one strand shown
# T10 sequence: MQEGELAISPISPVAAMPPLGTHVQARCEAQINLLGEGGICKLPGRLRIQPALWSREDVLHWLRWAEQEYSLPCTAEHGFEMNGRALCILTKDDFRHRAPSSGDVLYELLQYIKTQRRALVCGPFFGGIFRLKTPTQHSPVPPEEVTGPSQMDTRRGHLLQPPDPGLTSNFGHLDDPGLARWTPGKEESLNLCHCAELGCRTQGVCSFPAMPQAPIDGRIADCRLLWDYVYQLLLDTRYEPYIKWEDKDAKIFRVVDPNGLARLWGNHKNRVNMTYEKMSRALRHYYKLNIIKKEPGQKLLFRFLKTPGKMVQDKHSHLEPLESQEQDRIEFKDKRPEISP
# How it was run: as §1
# ELF5 = target: T11, ELF5 (Homo sapiens, UniProt Q9UKW6-2 1-255); settings: protein: recombinant; tags: N-terminal GST; dsDNA, one strand shown
# T11 sequence: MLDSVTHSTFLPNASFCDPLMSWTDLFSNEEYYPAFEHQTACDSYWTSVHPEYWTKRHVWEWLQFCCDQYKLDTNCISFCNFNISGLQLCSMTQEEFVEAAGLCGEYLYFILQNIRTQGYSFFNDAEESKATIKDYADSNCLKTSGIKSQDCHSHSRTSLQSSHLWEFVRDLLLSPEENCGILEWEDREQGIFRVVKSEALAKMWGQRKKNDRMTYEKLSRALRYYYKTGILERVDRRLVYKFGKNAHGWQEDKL
# How it was run: as §1
# ETV3 = target: T12, ETV3 (Homo sapiens, UniProt P41162-2 1-143); settings: protein: recombinant; tags: N-terminal GST; dsDNA, one strand shown
# T12 sequence: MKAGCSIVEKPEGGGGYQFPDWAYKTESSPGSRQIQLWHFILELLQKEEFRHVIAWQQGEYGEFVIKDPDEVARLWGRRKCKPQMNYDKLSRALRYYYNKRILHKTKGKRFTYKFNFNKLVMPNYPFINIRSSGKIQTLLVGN
# How it was run: as §1
# ETV6 = ETV6 (Homo sapiens, UniProt P41212 1-452); settings: protein: recombinant; tags: N-terminal GST; dsDNA, one strand shown
# How it was run: as §1
# HSF1, sequence (Q00613 whole entry): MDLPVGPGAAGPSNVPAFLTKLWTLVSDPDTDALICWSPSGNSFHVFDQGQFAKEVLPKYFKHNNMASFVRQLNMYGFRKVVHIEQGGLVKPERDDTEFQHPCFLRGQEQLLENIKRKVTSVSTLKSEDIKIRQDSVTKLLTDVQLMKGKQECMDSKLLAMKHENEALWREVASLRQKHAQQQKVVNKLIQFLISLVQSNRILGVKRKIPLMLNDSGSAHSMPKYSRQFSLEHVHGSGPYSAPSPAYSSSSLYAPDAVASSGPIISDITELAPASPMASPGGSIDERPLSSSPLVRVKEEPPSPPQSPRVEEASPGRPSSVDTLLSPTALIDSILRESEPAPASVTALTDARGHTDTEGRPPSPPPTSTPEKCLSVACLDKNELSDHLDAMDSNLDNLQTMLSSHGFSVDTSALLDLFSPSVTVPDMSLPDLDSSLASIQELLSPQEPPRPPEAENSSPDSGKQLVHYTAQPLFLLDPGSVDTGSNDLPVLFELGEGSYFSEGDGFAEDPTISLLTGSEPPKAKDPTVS
# ETV5, sequence (P41161 whole entry): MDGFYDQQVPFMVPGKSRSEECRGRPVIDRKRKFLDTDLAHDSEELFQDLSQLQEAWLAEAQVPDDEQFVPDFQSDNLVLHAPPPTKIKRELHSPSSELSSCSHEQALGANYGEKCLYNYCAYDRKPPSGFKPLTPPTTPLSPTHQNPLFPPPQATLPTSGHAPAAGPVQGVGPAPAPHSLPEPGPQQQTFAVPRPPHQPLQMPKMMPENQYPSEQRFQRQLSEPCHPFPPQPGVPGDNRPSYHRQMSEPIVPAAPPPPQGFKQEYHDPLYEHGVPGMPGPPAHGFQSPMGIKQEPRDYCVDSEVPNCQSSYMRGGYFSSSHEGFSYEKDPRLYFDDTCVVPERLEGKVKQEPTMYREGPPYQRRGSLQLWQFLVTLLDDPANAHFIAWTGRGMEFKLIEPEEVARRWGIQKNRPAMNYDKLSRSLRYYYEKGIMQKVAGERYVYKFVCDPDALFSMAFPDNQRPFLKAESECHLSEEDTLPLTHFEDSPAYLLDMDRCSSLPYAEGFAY
# CRX, sequence (O43186 whole entry): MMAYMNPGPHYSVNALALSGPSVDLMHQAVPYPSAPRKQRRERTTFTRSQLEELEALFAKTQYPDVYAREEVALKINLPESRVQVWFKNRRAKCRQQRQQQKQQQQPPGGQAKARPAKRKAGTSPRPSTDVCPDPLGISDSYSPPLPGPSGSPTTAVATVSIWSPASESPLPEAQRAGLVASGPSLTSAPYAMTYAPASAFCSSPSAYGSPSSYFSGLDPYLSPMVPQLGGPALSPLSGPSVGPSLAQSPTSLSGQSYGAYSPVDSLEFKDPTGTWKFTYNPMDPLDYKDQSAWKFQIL
# ETV6, sequence (P41212 whole entry): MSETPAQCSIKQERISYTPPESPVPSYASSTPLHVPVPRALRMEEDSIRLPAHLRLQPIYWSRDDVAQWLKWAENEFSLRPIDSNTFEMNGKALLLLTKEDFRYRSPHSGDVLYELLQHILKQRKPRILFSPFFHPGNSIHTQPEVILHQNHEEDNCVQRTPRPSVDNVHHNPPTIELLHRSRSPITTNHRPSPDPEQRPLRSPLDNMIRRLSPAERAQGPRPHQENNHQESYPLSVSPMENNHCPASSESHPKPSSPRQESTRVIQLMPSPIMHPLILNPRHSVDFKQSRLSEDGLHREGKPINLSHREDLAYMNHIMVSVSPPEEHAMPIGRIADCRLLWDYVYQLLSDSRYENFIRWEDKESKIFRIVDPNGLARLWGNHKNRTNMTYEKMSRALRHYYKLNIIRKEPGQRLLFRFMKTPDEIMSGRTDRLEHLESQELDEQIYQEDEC
# ETV1, sequence (P50549 whole entry): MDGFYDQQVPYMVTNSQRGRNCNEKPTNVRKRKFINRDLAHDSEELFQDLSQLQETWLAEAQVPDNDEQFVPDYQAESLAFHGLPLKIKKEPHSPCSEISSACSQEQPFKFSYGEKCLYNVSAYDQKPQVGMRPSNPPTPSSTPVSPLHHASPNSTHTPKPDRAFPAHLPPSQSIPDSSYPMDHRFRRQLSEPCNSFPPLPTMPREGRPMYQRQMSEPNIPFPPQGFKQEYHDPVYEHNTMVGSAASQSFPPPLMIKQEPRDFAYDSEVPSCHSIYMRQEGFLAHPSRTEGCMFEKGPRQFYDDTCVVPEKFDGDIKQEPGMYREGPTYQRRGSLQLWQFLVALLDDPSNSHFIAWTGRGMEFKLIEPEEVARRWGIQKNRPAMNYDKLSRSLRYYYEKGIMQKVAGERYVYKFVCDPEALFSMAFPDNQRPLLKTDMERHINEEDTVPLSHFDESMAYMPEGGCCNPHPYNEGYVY
# ELF4, sequence (Q99607 whole entry): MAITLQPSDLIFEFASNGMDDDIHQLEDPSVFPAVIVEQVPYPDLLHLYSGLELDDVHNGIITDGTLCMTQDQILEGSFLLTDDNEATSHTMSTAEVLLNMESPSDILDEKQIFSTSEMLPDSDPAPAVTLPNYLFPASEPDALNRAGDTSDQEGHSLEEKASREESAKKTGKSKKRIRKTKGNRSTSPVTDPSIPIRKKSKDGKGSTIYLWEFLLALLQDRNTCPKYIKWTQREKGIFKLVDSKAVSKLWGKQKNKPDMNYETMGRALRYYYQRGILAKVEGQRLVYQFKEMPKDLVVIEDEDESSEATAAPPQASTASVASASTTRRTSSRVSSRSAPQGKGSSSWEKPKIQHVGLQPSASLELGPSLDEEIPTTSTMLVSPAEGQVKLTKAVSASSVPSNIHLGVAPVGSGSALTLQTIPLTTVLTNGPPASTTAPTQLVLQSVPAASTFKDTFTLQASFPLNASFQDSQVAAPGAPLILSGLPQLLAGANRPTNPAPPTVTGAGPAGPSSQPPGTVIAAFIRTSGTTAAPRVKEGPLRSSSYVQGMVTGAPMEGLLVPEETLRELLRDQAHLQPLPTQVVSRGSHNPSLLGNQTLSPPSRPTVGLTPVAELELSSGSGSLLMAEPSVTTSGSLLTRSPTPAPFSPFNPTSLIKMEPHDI
sequence,measurement,setting,value
TTTACA,binding signal,FEV,"1.2 fold enrichment (6-mer frequency, TF over GST control)"
same,binding signal,ETV5,"1.19 fold enrichment (6-mer frequency, TF over GST control)"
same,binding signal,HSF1,"1.32 fold enrichment (6-mer frequency, TF over GST control)"
same,binding signal,SPIC,"1.19 fold enrichment (6-mer frequency, TF over GST control)"
same,binding signal,ELF4,"1.26 fold enrichment (6-mer frequency, TF over GST control)"
same,binding signal,ELK4,"1.32 fold enrichment (6-mer frequency, TF over GST control)"
same,binding signal,ETV2,"1.26 fold enrichment (6-mer frequency, TF over GST control)"
same,binding signal,ELF3,"1.4 fold enrichment (6-mer frequency, TF over GST control)"
same,binding signal,CRX,"1.55 fold enrichment (6-mer frequency, TF over GST control)"
same,binding signal,ETV1,"1.3 fold enrichment (6-mer frequency, TF over GST control)"
same,binding signal,ERF,"1.28 fold enrichment (6-mer frequency, TF over GST control)"
same,binding signal,ETV3L,"1.23 fold enrichment (6-mer frequency, TF over GST control)"
same,binding signal,ETS2,"1.25 fold enrichment (6-mer frequency, TF over GST control)"
same,binding signal,SPDEF,"1.15 fold enrichment (6-mer frequency, TF over GST control)"
same,binding signal,ETV7,"1.22 fold enrichment (6-mer frequency, TF over GST control)"
same,binding signal,ELF5,"1.22 fold enrichment (6-mer frequency, TF over GST control)"
same,binding signal,ETV3,"1.22 fold enrichment (6-mer frequency, TF over GST control)"
same,binding signal,ETV6,"1.17 fold enrichment (6-mer frequency, TF over GST control)"
